KB-V1 cytotox – KB-V1 MDR subline cytotoxicity; AID 1347076; Potency, µM (series often up to 46.1 µM), actives largely listed as cytotoxic; KB-V1 MDR cells viability, CellTiter-Glo, 72 h; 400,000 tested, 3.4% active; note: % is set by controls: 0 for no effect and ±100 for the full control effect; nearly all actives have a fitted effect of over 60% in size
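Following 72 h at 37 degrees C with compound, KB-V1 cell viability was read by CellTiter-Glo luminescence, medium being phenol-red-free DMEM plus 10% FBS; concentration-response parameters came from normalized, curve-fitted qHTS data.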
ATXN2 expr inh – reduces ATXN2 reporter expression in HEK-293 cells; HEK-293 ATXN2-luciferase reporter, luminescence, 24 h; Potency, µM (doses to about 57 µM), for inactives: top-dose activity change, negative = inhibition, actives largely listed as inhibitors; 360,000 tested, 0.72% active; note: % is set by controls: 0 for no effect and ±100 for the full control effect; nearly all actives have a fitted effect of over 55% in size
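ATXN2-luciferase reporter cells (luciferase flanked by upstream and downstream ATXN2 gene portions) were treated 24 h at 37 °C with compounds at up to 57 uM. SteadyGlo luminescence gave expression; GF-AFC fluorescence gave viability.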
HT1080-NT tox – kills 2HG-producing HT-1080-NT fibrosarcoma cells | HT-1080-NT fibrosarcoma viability, CellTiter-Glo ATP luminescence, 48 h | Potency, µM (top dose mostly 46.1 µM), for the others: top-dose activity, negative = less viability, most hits filed as cytotoxic | 360,000 tested, 1.6% active;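 note: NT is the 2HG producing partner of a matched IDH1 knockdown line; 0% = DMSO-treated cells and -100% = media-only wells without cells; nearly all actives have a fitted effect of over 55% in size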
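A 48-hour cytotoxicity screen used HT-1080-NT cells plated 2 hours before compound delivery. ATP-based CellTiter-Glo luminescence measured viability, normalized to DMSO and no-cell controls.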
HT1080 IDH1KD tx – HT-1080 IDH1 knockdown cell toxicity (counter line); HT-1080 IDH1 knockdown viability, ATP luminescence, 48 h; Potency, µM (doses to about 46.1 µM), for the others: at the top dose activity, negative = toxicity, most hits filed as cytotoxic; 360,000 tested, 2% active; AID 686971;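 note: 0% = DMSO wells and -100% = cell-free medium wells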
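Viability of IDH1-knockdown HT-1080 fibrosarcoma cells was assessed by CellTiter-Glo after 48 h at 37 °C with titrated compound; concentration-effect curves were classified by fit quality and response size.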
KB-3-1 cytotox – kills parental KB-3-1 adenocarcinoma cells | KB-3-1 viability, CellTiter-Glo ATP luminescence, 72 h | Potency, µM (top dose mostly 46.1 µM), usual class: cytotoxic | 400,000 tested, 1.4% active | AID 1347075; note: % is set by controls: 0 for no effect and ±100 for the full control effect; nearly all actives have a fitted effect of over 60% in size
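KB-3-1 cells, DMEM (no phenol red) + 10% FBS; compound by pin transfer, 72 h, 37 °C. Readout: CellTiter-Glo luminescence after 10 min. Data normalized, curve-fitted.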
S2 tox – viability counter-screen for ATXN expression inhibitors. S2 cells (HEK-293 line with an ATXN2-luciferase reporter) viability, CellTiter-Fluor protease fluorescence, 24 h. Potency, µM (titrated, usually from 56.7 µM), most hits filed as cytotoxic. 400,000 tested, 0.49% active. AID 651635; note: nearly all actives have a fitted effect of over 40% in size
Active calls of the source: *; i = inactive; ? = inconclusive; . = not tested or not shown; ! = not active in a repeat; [ ] = remark or other dose. An excerpt weighted towards active compounds, which were near 6.2% of everything screened. Calls come from the whole dose curve; as a rule, active = well fitted curve in the direction sought with a large enough effect; inconclusive = small, poorly fitted or top-dose-only effect, or another doubt; inactive = no such curve, though single readings can be large; an effect the other way counts as inactive or inconclusive. Potency is the fitted concentration of half-maximal effect.

SMILES	KB-V1 cytotox	ATXN2 expr inh	HT1080-NT tox	HT1080 IDH1KD tx	KB-3-1 cytotox	S2 tox
NS(=O)(=O)c1cc2c(cc1Cl)CN(C1CCCCC1)C2=O	.	8%	.	.	.	i
CN1C2=CC=CC=CC2=[N+](C)C12C=CC(=[N+]([O-])[O-])C=C2[N+](=O)[O-] (configuration not stated)	?	-18%	-7%	-5%	i	.
O=C(CN1CCN(S(=O)(=O)c2ccc(F)cc2)CC1)Nc1ccc(Cl)c(C(F)(F)F)c1	16µM*	-31%	?	-13%[9.24 µM]	?	i
Fc1ccc(CSc2ncnc3c2ncn3C2CCCCO2)cc1 (configuration not stated)	21µM*	55%	20%	24%	i	i
O=c1cc(NCCc2ccccc2)c2ccccc2o1	13µM*	22%	-23%	-19%	?	?
COc1ccc(OC)c2c(/C=C/c3c[nH]c4ccccc34)ccnc12	?	.	.	.	4.1µM*	.
COc1ccc(NC(=O)Cn2c(=O)n(-c3cccc(C)c3)c(=O)c3c2c2cc(C)ccc2n3C)cc1Cl	i	0%	.	.	i	i
N#Cc1cccc(C(=O)Nc2ccccc2C(=O)NC2CC2)c1	i	0%	14%	12%	i	i
CC1(C(=O)Nc2nccs2)CCN1C(=O)CC(c1ccccc1)c1ccccc1 (configuration not stated)	?	-7%	6%	4%	i	i
COc1cc(C(=O)N2CCN(Cc3ccccc3C(F)(F)F)CC2)cc(OC)c1OC	15µM*	-11%	9%	13%	i	i
Cc1ccc(-c2noc(CCC(=O)NCCN3CCOCC3)n2)cc1	i	4%	8%	6%	i	i
O=C(Oc1cc(=O)oc2ccccc12)c1ccccc1	i	-9%	16µM*	16µM*	5.2µM*	i
COc1ccc(-n2c(-c3ccc(Cl)cc3)c[n+]3c2CCCCC3)cc1	i	?	?	?	i	?
CCOc1ccc(CCNC(=O)Cn2c(-c3cccs3)cc3cc(F)ccc32)cc1OCC	?	22µM*	.	.	6.5µM*	11µM*
CCOc1ccc(C(=O)Nc2ccccc2N2CCOCC2)cc1	i	-35%	4%	8%	i	i
Clc1ccc(Cl)c(OCCCCNCc2ccccc2)c1	i	-13%	?	?	i	i
COCCNS(=O)(=O)c1cc(-c2nn(C)c(=O)c3ccccc23)ccc1C	?	0%	-20%	-11%	i	?
Cc1cccc(-n2c(C)cc(/C=N/n3cnnc3)c2C)c1	18µM*	4%	-13%	-10%	?	i
O=C(CCc1nc(-c2ccccc2)no1)NC1CCCCC1	21µM*	6%	-1%	-10%	i	i
OC(Cc1ccccc1)c1ncc(-c2ccc3ccccc3c2)[nH]1 (configuration not stated)	i	-15%	?	18µM*	i	?
COc1ccc(CSCC(=O)N/N=C/c2ccccc2O)cc1	i	25µM*	?	?	?	i
CC1CNCCN1S(=O)(=O)c1cccc2cnccc12 (configuration not stated)	?	-12%	?	?	i	i
O=[N+]([O-])c1ccc(-n2nnnc2-c2ccccc2)c([N+](=O)[O-])c1	18µM*	?	?	?	i	?
CC(C)NC(=O)Cn1c(SCC(=O)N2CCc3ccccc3C2)nc2ccccc21	12µM*	29%	14%	8%	i	i
Cc1ccc2c(c1)-c1c(ssc1=S)C(C)(C)N2C(=O)CSC1=NCCS1	7.3µM*	-15%	-3%	-2%	i	i
SMILES	KB-V1 cytotox	ATXN2 expr inh	HT1080-NT tox	HT1080 IDH1KD tx	KB-3-1 cytotox	S2 tox
CC1=C(C(=O)Nc2cc(Cl)ccc2C)C(c2sccc2C)n2ncnc2N1 (configuration not stated)	?	7%	.	.	i	i
Cc1nn(-c2ccccc2)c(N)c1N=Nc1cccc(S(=O)(=O)N2CCOCC2)c1	4.1µM*	-13%	?	?	?	?
CCOCCCn1c(=N)c(C(=O)NCc2ccc3c(c2)OCO3)cc2c(=O)n3cccc(C)c3nc21	i	?	3%[9.24 µM]	?	6.5µM*	?
Cc1cccc(Nc2nc(N)c([N+](=O)[O-])c(N3CCC(C)CC3)n2)c1	?	-6%	?	?	?	i
c1ccc(C2=Nc3c(ccc4ccccc34)C(c3ccncc3)=NN2)cc1	?	?	?	21µM*	?	.
CC(C)CCNC(=O)C(c1ccco1)N(Cc1cccs1)C(=O)Cn1nnc2ccccc21 (configuration not stated)	5.2µM*	3%	-1%	5%	i	i
COc1ccc(NC(=O)c2cccc3c(-c4ccc(O)c(OC)c4)coc23)cc1	?	-12%	?	?	i	i
Nc1cc(C(F)(F)F)ccc1S	.	-18%	.	.	.	i
Cc1ccccc1C1(CC(=O)N2CCCCC2C)CC(=O)N(Cc2cccnc2)C1=O (configuration not stated)	.	.	.	.	.	i
Cc1ccc(Cn2c(-n3nc(C)cc3C)nc3c2c(=O)[nH]c(=O)n3C)cc1	i	2%	8%	5%	i	i
O=C(CSCc1nc2ccccc2[nH]1)N1CCN(c2cccc(Cl)c2)CC1	21µM*	-8%	-2%	-11%	?	i
CC(=O)NC(c1ccc(N(C)C)cc1)c1cc(Cl)c2cccnc2c1O (configuration not stated)	?	.	?	?	3.3µM*	i
O=C(/C(N=Nc1cccc(C(F)(F)F)c1)=C(/O)c1cccs1)C(F)(F)F	?	?	?	21µM*	?	?
CCS(=O)c1ccccc1C(=O)OCC(=O)Nc1ccc2ccccc2c1 (configuration not stated)	i	-23%	-13%	-2%	i	i
COc1ccc(-c2cn(Cc3cccc(OC)c3)nn2)cc1	10µM*!	25%	10%	12%	?	i
COc1cccc(CNc2ncnc3ccc(-c4c(C)noc4C)cc23)c1	?	69%	.	.	i	i
NNC(=O)c1ccc(C(=O)N(c2ccccc2)c2ccccc2)cc1	i	.	.	.	i	.
CC(C)CN(CC(C)C)C(=O)c1cccc(S(=O)(=O)N2CCc3ccccc32)c1	10µM*	?	?	?	?	i
C=CCn1cc(/C=C/c2cc[n+](C)cc2)c2ccccc21	i	.	?	?	4.1µM*	.
FC(F)(F)c1cc(-c2ccco2)nc(-n2cnc3ccccc32)n1	i	?	6%	10%	i	i

Assay outcomes: PubChem BioAssay, National Center for Advancing Translational Sciences (NCATS)
